This is an account of results in PubChem BioAssay (NCATS).

Molecules are shown by their SMILES. Results filed as inconclusive are left out. The source made the active and inactive calls. Calls follow the shape of the dose curve; as a rule, active = well fitted inhibition curve with a large enough effect; inconclusive = small, poorly fitted or top-dose-only effect; inactive = no such curve, though single readings can be large or run the other way.

The experiment concerns the target Retinaldehyde dehydrogenase 3 (Homo sapiens) (UniProt P47895). Briefly: qHTS for Inhibitors of the Aldehyde Dehydrogenase Family (ALDH1A3) Primary screen (AID 2061315).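 Also: plate controls were DMSO vehicle for no effect and reference inhibitor for full effect.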 Conditions: ALDH inhibition qHTS; series mostly up to 56 µM; activity change, negative = inhibition: at the top concentration.
In the case of `Cc1ccnc(NC(=S)N2CCCN(c3cccc(C(F)(F)F)c3)CC2)c1`, the “activity change, negative = inhibition” value is 13.5% (inactive).

Regarding `COc1cc(O)c(C(CC(=O)N2CCC[C@@H](C)C2)c2ccc3c(c2)OCO3)c(OC)c1` (some centres not stated), the “activity change, negative = inhibition” value is -7.71% [at 114 µM] (inactive).

As for `COc1ccc(OC)c(C2=Nn3c(nnc3-c3cc(OC)ccc3OC)SC2)c1`, the “activity change, negative = inhibition” value was 5.29% (inactive).

Consider `CN(Cc1ccco1)c1ncnc2ccc(-c3ccccc3Cl)cc12`, for which the “activity change, negative = inhibition” value was -9.39% (inactive).

Turning to `O=C1CCc2cc(S(=O)(=O)Nc3ccc(F)c(Cl)c3)c(F)cc2N1`, the Potency entry was “inactive”.

Turning to `Cc1nnc(-c2cnn(C)c2N)o1`, the “activity change, negative = inhibition” value was -11.7% (inactive).

For the compound `O=C(NCc1ccccc1)Nc1ncnc2c1C(c1ccccc1)c1c(ccc3ccccc13)O2` (configuration not stated), the “activity change, negative = inhibition” value is -12.9% (inactive).

Take `Nc1nc(NCc2ccc(-c3cccnc3)cc2)c2ccccc2n1`: the “activity change, negative = inhibition” value is 7.07% (inactive).

Turning to `O=C1c2ccccc2C(=O)N1c1ccccn1`, the “activity change, negative = inhibition” value is 9.35% (inactive).

With `CC1(C)CC[C@]2(C(=O)O)CC[C@]3(C)C(=CCC4[C@@]5(C)C[C@@H](O)[C@H](O)[C@@](C)(CO)C5CC[C@]43C)C2C1` (some centres not stated), the “activity change, negative = inhibition” value was 13.1% [at 28 µM] (inactive).

Turning to `O=C1c2ccccc2C(=O)N1c1ccc(O)cc1`, the “activity change, negative = inhibition” value was -8.82% (inactive).

With `O=C(c1ccc2c(c1)ncn2-c1ccccc1)N1CCCCC1`, the “activity change, negative = inhibition” value was 1.61% (inactive).

In the case of `Cc1ccc(S(=O)(=O)N2CCN(c3nc(-c4ccco4)nc4ccccc34)CC2)cc1`, the “activity change, negative = inhibition” value was 20.7% (inactive).

`CC1(C)CC(C(=O)Nc2ccc([S+](=O)([O-])Nc3nccs3)cc2)C1`: the “activity change, negative = inhibition” value was 8.31% (inactive).

`Cc1cc2c(s1)c1cnn(Cc3ccc(C(C)C)cc3)c(=O)c1n2C`: the “activity change, negative = inhibition” value is 20.2% (inactive).

On to `FC(F)(F)c1cc(-c2ccc(CNc3nc(C4CCCC4)nc4ccccc34)cc2)ccn1`, for which the “activity change, negative = inhibition” value is 6.7% (inactive).

Regarding `O=C(Nc1ccccc1)Nc1nc(Nc2cc(F)cc(F)c2)nc(NC2CCCC2)n1`, the “activity change, negative = inhibition” value is 11.4% (inactive).

Consider `COc1ccc(S(=O)(=O)N2CCN(S(=O)(=O)c3ccc(OC)cc3)CC2)cc1`, for which the Potency result was “inactive”.

For the compound `CCOC(=O)c1ccc(-c2ccc3ncnc(N(C)Cc4sccc4C)c3c2)o1`, the “activity change, negative = inhibition” value was -10.7% (inactive).

For `O=C(Nc1ccc(-n2cncn2)c(F)c1)Nc1nnc(-c2ccncc2)s1`, the “activity change, negative = inhibition” value was 9.19% (inactive).

Regarding `N#CN1CCC(NS(=O)(=O)c2ccc(F)cc2)C1` (configuration not stated), the “activity change, negative = inhibition” value was -4.84% (inactive).

For the compound `CCOC(=O)c1ccoc1-c1ccc2ncnc(N(C)Cc3sccc3C)c2c1`, the “activity change, negative = inhibition” value is 30.5% (inactive).
